# Compound activity as filed in PubChem BioAssay.
# An excerpt weighted towards active compounds, which were near 1.1% of everything screened.
# PKA-R1A act: activators of PKA-R1A complex; 340,000 compounds, 0.083% hits; PKA-R1A dissociation, Cy5-IP20 fluorescence polarization; scaled: DMSO 0%, 113 µM cGMP 100%; activation, % at 11.4 µM; AID 504707;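 active = percent activation above the mean of all tested compounds plus 3 SD, cut at about 19% in these data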;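 also: higher means more PKAc released from R1A so a rise in polarization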
# MsrA act: bovine methionine sulfoxide reductase A activation | activation, % at 10.6 µM | AID 602163 | purified bovine MsrA, absorbance read-out | 360,000 compounds, 0.3% hits; in the data active = activation above about 7.5%;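 also: 0% = vehicle and 100% = reference activator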
# PKA-R2B activ: activators of human PKA-R2B complex | activation, % at 11.4 µM | P22694+P31323 | AID 504700 | PKA-R2B holoenzyme dissociation, Cy5-IP20 fluorescence polarization; R2B truncated from residue 108, S112A mutant; 0% DMSO only, 100% 113 µM cGMP | 340,000 compounds, 0.079% hits;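 active = activation above a cutoff set at the mean over all compounds plus 3 SD, cut at about 18% in these data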;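 also: higher means more holoenzyme dissociation and a rise in polarization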
# Target sequence (P31323 whole entry, looked up, other chains not shown, the tested form may be a part): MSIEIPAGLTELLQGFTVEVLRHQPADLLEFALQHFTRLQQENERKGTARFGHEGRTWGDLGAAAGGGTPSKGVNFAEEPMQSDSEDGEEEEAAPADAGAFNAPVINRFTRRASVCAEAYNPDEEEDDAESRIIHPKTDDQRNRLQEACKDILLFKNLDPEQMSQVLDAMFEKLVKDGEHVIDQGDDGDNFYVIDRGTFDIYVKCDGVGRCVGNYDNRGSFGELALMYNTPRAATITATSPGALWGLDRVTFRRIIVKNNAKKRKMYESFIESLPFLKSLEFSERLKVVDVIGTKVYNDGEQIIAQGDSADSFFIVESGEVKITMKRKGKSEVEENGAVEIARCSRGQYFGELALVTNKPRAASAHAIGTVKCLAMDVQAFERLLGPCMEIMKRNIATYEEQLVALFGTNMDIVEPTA
# MsrA inh: inhibits bovine methionine sulfoxide reductase A. inhibition, % at 15.5 µM. 360,000 compounds, 0.75% hits. purified bovine MsrA, absorbance read-out;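 also: 0% = vehicle wells with enzyme and 100% = reference inhibitor wells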
# MsrA conf: confirmation of bovine MsrA inhibitors; shares compounds with MsrA inh; purified bovine MsrA, absorbance read-out; inhibition, % at 15.5 µM; 2,300 compounds, 41% hits; AID 651822;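 also: coupled to thioredoxin reductase with NADPH and selenocystamine and DMSO as substrate; 0% = vehicle only and 100% = full effect of reference inhibitor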
# * hit, by the source's call; . = no result shown. Rule as the data show it, unless noted: active = inhibition above about 4.5%; inactive = the rest.
SMILES,PKA-R1A act,MsrA act,PKA-R2B activ,MsrA inh,MsrA conf
COc1ccc(Nc2nc3c(C)cccc3cc2C#N)cc1,-3,-12,0,4,.
CC(=O)Oc1ccc(/C=N/NC2=NS(=O)(=O)c3ccccc32)cc1,4,-2,1,3,.
O=C1NC(N2CCOCC2)=N/C1=C/c1ccc2c(c1)OCO2,-1,-4,2,4.9*,3
COC(=O)N/N=C/c1c[nH]c2ccccc12,-3,-1,-5,1,.
COc1cc(NC(=O)Cc2ccccc2)c(C(=O)O)cc1OC,-6,-1,1,1,.
COc1ccc(N=Cc2c(O)[nH]c3ccccc23)cc1,4,-2,-1,3,.
Nc1ccc2nc(-c3ccc(N)c(Cl)c3)[nH]c2c1,6,-1,-7,5.5*,5.5*
O=C(O)c1ccc(N/N=C/c2ccncc2)cc1,-5,-6,0,5.7*,4
O=C(N/N=C/c1cc([N+](=O)[O-])ccc1O)C1CC1,10,-5,-11,5.4*,3
CCCCNC(=O)CC1S/C(=N/N=C/c2ccc(OC)cc2)NC1=O (stereo unspecified),5,-1,-6,1,.
NC(=O)/C=C/C(=O)Nc1ccc(Cl)cc1,-1,-7,-6,1,.
CSc1ccc(/C=N/NC(=O)c2ccc3nc[nH]c3c2)cc1,13,-5,-4,5.1*,6.1*
COC1=C(c2ccccc2)C(=O)c2ccccc2C1=O,-9,-2,-3,4,.
Cn1cnc([N+](=O)[O-])c1Sc1nc(N)nc2c1ncn2C1CC(O)C(CO)O1 (stereo unspecified),-4,-1,-3,5.5*,3
O=C(CSC1=NCCS1)N1CCCCCC1,-4,4,6,1,.
CCN(CC)c1ccc(/C=N/Nc2nn[nH]n2)cc1,-7,-10,4,6.4*,4
O=C(Nc1nc2ccccc2[nH]1)c1ccc(Br)o1,10,-5,-2,4.8*,3
Cc1cc2n(c(=O)c1C#N)CCCN2c1ccccc1,-6,-14,-6,6.1*,4.5*
N#C/C(=C\c1ccco1)C(=O)Nn1cnnc1,2,-11,-17,7.5*,5.7*
N#Cc1c(NCCCO)nc(-c2ccco2)c2c1CCCC2,-6,-15,-2,9.5*,7.6*
Cc1ccccc1OCC(=O)N/N=C/c1cccn1C,-3,-13,-1,1,.
Nc1nonc1-n1nnc(C(=O)N/N=C/c2ccc(OCc3ccccc3F)cc2)c1CNc1ccccc1,0,-2,-12,-1,.
Nc1ccccc1C(=O)N=Nc1[nH]c(N)c2ccccc12,2,-5,4,5.4*,4
COc1cc(OC)c(OC)cc1/C=N/NC(=O)c1ccc(=O)n(C)c1,-7,-9,3,10*,9.2*
S=C1NC2(CCCC2)Nc2ccccc21,1,-15,-4,9.1*,8.7*
SMILES,PKA-R1A act,MsrA act,PKA-R2B activ,MsrA inh,MsrA conf
COc1c(F)cccc1C1=CC(=O)C[C@H](c2ccc3c(c2)OCO3)C1,-6,-1,-2,7.1*,3
Cc1ccc(C2NC(=S)NC3=C2C(=O)CC(C)(C)C3)cc1 (stereo unspecified),8,5,-11,4.8*,1
CCOC(=O)[C@@H]1CSCCS(=O)(=O)N1Cc1ccccc1Br,-5,-7,-12,1,.
O=C(NCC(c1ccco1)N1CCCCC1)c1ccc([N+](=O)[O-])s1 (stereo unspecified),.,-1,.,6.0*,4
NC(=O)CSc1nc2ccccc2n1-c1ccccc1,-19,-7,-5,0,.
Cc1nc(Cl)cc(N/N=C/c2ccc(O)cc2O)n1,-9,-9,4,5.7*,6.2*
COCCN(CC(=O)Nc1ccccc1C(F)(F)F)C(=O)/C=C/c1cc(Cl)c2c(c1)OCCO2,-12,-10,-11,0,.
COc1cc(/C=C/C(=O)OCC(=O)Nc2ccc(S(=O)(=O)N3CCCC3)cc2)ccc1O,-3,-10,2,1,.
CC(C)(C)c1cc[n+](-c2[nH]c(=O)sc2/C=N/N=C(\[O-])c2cccnc2)cc1,2,-3,-7,5.4*,5.9*
CC/C(=C/c1sc2ccc(C)cc2[n+]1CCCS(=O)(=O)[O-])SC,.,.,.,4.8*,3
COc1ccc(CNS(=O)(=O)c2ccccc2Br)c(OC)c1,.,.,.,0,.
Cc1ccsc1/C=N/Nc1nc(=O)[nH]nc1C,4,-5,5,5.3*,4
O=C(/C=C/c1ccccc1)c1ccccc1,-4,-4,-1,0,.
CCOC(=O)CSc1nc(=O)n2ccc(C)cc2n1,-12,-4,11,4.7*,0
CCCc1nc(SCC(=O)O)c2sc(=S)n(-c3ccccc3)c2n1,-17,-1,-4,4.7*,4.8*
CC(C)(C)c1ccc(C(=O)/C=C2\NC(=O)CS2)cc1,-11,-12,-2,5.1*,4
CCOC(=O)c1c(C)nc2c(c1-c1ccc(Cl)cc1)C(=O)CC(C)(C)C2,5,-3,-5,1,.
Cc1cc2c(c(=O)o1)[C@@]1(C(=O)N(C)c3ccccc31)C1=C(CC3(CCCCC3)OC1=O)O2,.,.,.,0,.
COc1cc(/C=N/NC2=NS(=O)(=O)c3ccccc32)cc(OC)c1OC,0,-4,0,5.5*,4.6*
CN(C)c1ccc(-c2nc3ccccc3c(=O)[nH]2)cc1,4,-14,2,6.0*,4
CN(Cc1cn[nH]c1-c1ccc2c(c1)OCO2)C1CCOCC1,-5,-2,-19,0,.
COc1ccc(CCN2CC(=O)N3CCc4ccc(N5CCOCC5)cc4C3CC2=O)cc1OC (stereo unspecified),.,.,.,0,.
O=C(O)c1cc(N/N=C/C=C/c2ccccc2)ccc1Cl,-2,-5,4,5.1*,4
CCc1cc2c(nc1CC)CCCN2S(=O)(=O)c1cccs1,.,.,.,1,.
Cc1csc2ncc(C(=O)N3CCCc4ccccc43)c(=O)n12,5,-3,-8,4.7*,3
COc1cc(NC(=O)CC[C@H]2O[C@@H](n3cnc4c(NC(=O)c5ccccc5)ncnc43)[C@H](O)[C@@H]2O)cc(OC)c1OC,.,-1,.,0,.
CCOC(=O)C1=C(C(=O)OCC)C2N(Cc3ccc(C#N)cc3)c3ccccc3[C@@]23C[C@@H](C(=O)OC)N(S(=O)(=O)c2ccc(C)cc2)C3=N1 (stereo partly specified),.,.,.,2,.
COc1cc(/C=N/N=C(\N)c2nonc2N)cc(OC)c1O,-3,-4,-7,3,.
O=C(/C=C/c1c(Cl)nc2ccccn12)N1CCCCC1,0,-4,-4,7.8*,4
